Data: PubChem BioAssay AID449762 (Southern Research Specialized Biocontainment Screening …, 2010)
The whole screen tested about 330,000 compounds, of which about 1,900 (0.58%) were called active. Not shown: some 4% with an inconclusive outcome. The list is a sample of the results. Results with a measured potency or affinity are listed apart. Unmarked numbers belong to inactive results. Rule as the data show it: inconclusive = inhibition above about 70% without an active follow-up result; inactive = below that.

Assay: M. tuberculosis growth inhibition, HTS (AID 449762);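 also: bacterial growth assessed after seven days of incubation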
Settings: M. tuberculosis H37Rv growth inhibition, 7H9 media; at 25 µM; stronger effect = higher value

| Structure (SMILES) | inhibition [%] |
| --- | --- |
| COc1ccc(CC(=O)N(Cc2ccccc2)c2ccc(C)cc2)cc1S(=O)(=O)N1CCOCC1 | 4.3 |
| CCOC(=O)CCc1cnccc1-c1cccc(OC)c1O | 4.79 |
| CCCN1C(=O)N(c2cccc(C)c2)C(C)(O)CC1(C)C (stereo unspecified) | 0.42 |
| O=C(c1cccc(C(F)(F)F)c1)N1CCN(C2CCCCC2)CC1 | 6.41 |
| CN(C)CC/C=C1/c2ccccc2Sc2ccc(Cl)cc21 | 39 |
| CC[N+](C)(C)CC/C=C1/c2ccccc2Sc2ccc(Cl)cc21 | -9.06 |
| CN(CCOc1ccc(-c2ccn(S(=O)(=O)c3ccc(Cl)cc3)n2)cc1)c1ccccn1 | 7.05 |
| Cc1ccc(-c2noc(CCC(=O)N3CCCc4ccccc43)n2)cc1 | 6.56 |
| CCOC(=O)c1c(NC(=O)COC(=O)Cc2n[nH]c(=O)c3ccccc23)sc(C(=O)NC)c1C | -12.1 |
| O=[N+]([O-])c1cccc(-c2nc(-c3cccs3)c(-c3cccs3)[nH]2)c1 | 1.58 |
| O=[N+]([O-])c1cccc(-c2nc(-c3ccccc3)c(-c3cccs3)[nH]2)c1 | 1.45 |
| CN(C)c1ccc(C=C2C(=O)OC(C)(C)OC2=O)cc1 | 2.97 |
| CC1=NN(c2ccccc2)C(=O)/C1=C/c1ccc[nH]1 | 1.35 |
| COc1cc2cc(Oc3ccc4ccc(=O)oc4c3)c(=O)oc2cc1O[C@@H]1O[C@H](CO)[C@@H](O)[C@H](O)[C@H]1O | -3.36 |
| c1cc2c3c(cccc3c1)NC1(CCCCC1)N2 | -8.51 |
| CC(C)(C)C1CCC2(CC1)Nc1cccc3cccc(c13)N2 | 28.8 |
| Cc1cc(C(=O)N2CCN(Cc3ccccc3)CC2)on1 | 4.33 |
| CN1C(=O)N(C)C2(c3ccccc3)Nn3c(s/c(=C/c4ccccc4F)c3=O)=NC12c1ccccc1 (stereo unspecified) | 1.37 |
| CCCC(C)C(=O)Nc1ccccc1C(=O)OCC (stereo unspecified) | -6.12 |
| CC1=C(C#N)C(c2cccnc2)C2=C(CC(c3ccc(Cl)cc3)CC2=O)N1 (stereo unspecified) | 49.6 |
| COc1ccc(C2C(C#N)=C(C)NC3=C2C(=O)CC(C)(C)C3)cc1 (stereo unspecified) | 2.98 |
| Cc1ccc(C[n+]2ccccc2)cc1 | -0.58 |
| Cc1nc2ccccn2c1P(=Nc1ccccc1)(N(C)C)N(C)C | -7.51 |

| Structure (SMILES) | inhibition [%] |
| --- | --- |
| COC(=O)[C@@H]1C[C@@]2(O)[C@@H](O)[C@@H](O)[C@@H](O)C[C@H]2N1Cc1ccc(C(F)(F)F)cc1 | -13 |
| CCOC(=O)c1ccc(-c2c(-c3cc(OC)c(OC)c(OC)c3)noc2C)cc1F | 8.43 |
| CCOC(=O)c1ccc(-c2c(-c3ccc4c(c3)OCO4)noc2-c2ccsc2)cc1F | 7.75 |
| CCCOc1ccc(N2CC(C(=O)Nc3ncccc3C)CC2=O)cc1 (stereo unspecified) | 25.7 |
| O=C1CCc2cc(S(=O)(=O)NC(Cc3ccccc3)C(=O)NCCC3=CCCCC3)ccc2N1 (stereo unspecified) | -6.41 |
| COc1ccccc1Cn1c(=S)[nH]c2cc(C(=O)NCC3CCCO3)ccc2c1=O (stereo unspecified) | 2.37 |
| CC(=O)N1CCc2c(sc(NC(=O)C3CC3)c2-c2nc3ccccc3s2)C1 | 15.3 |
| CC(=O)Nc1scc(C)c1-c1nc2ccccc2s1 | 26 |
| Cc1ccccc1NC(=O)Cn1c(C)nc2ccc(NC(=O)C3CC3)cc2c1=O | 2.87 |
| NS(=O)(=O)c1ccc(N2N=C(c3ccccc3)CC2c2ccccc2)cc1 (stereo unspecified) | 16.9 |
| NS(=O)(=O)c1ccc(N2N=C(c3ccccc3)CC2c2ccc(F)cc2)cc1 (stereo unspecified) | 12.8 |
| O=C(O)c1ccccc1C(=O)NCCc1c(C(=O)O)[nH]c2ccc(Cl)cc12 | 7.67 |
| COc1cccc(NC(=O)CSc2nc3ccccc3c(=O)n2CCCC(=O)NCCCN2CCOCC2)c1 | -10.7 |
| CCOC(=O)c1ccc(NC(=O)Nc2ccc(F)cc2)cc1 | 0.77 |
| CCOC(=O)c1ccc(NC(=S)NCCc2ccc(OC)c(OC)c2)cc1 | 47.4 |
| O=C(O)C1CCN(c2ccc(S(=O)(=O)N3CCOCC3)cc2[N+](=O)[O-])CC1 | -9.82 |
| Cn1cnc(C(=O)NC2CCN(C(=O)OC(C)(C)C)CC2)c1C(=O)NC1CCN(C(=O)OC(C)(C)C)CC1 | -7.54 |
| CCn1c(N2CCN(C(=O)/C=C/c3ccccc3)CC2)nc2ccccc21 | 6.08 |
| CC(C)Cn1c(N2CCN(C(=O)c3cccs3)CC2)nc2ccccc21 | -9 |
| CSc1nc2ccccc2n1CC(=O)Nc1c(C)n(C)n(-c2ccccc2)c1=O | -4.84 |
| CCOc1ccc(CN2C(=O)c3ccccc3C2C(=O)NC(C)CC)cc1OC (stereo unspecified) | 2.03 |
| O=C(NCc1ccco1)c1ccc(-c2ccccc2Cl)o1 | -1.96 |
| COc1ccc(CCC(=O)OC(C)C(=O)c2ccc(C)cc2)cc1 (stereo unspecified) | -2.54 |

| Structure (SMILES) | inhibition [%] |
| --- | --- |
| Cc1noc2ncnc(Sc3c(Cl)cccc3Cl)c12 | 47.8 |
| COc1ccc(Sc2ncnc3onc(C)c23)cc1 | 3.37 |
| O=C(O)/C=C/C(=O)Nc1ccccc1-c1ccccc1NC(=O)/C=C/C(=O)O | 3.08 |
| CCn1nc(C)c(CCC(=O)O)c1C | 4.75 |
| Cc1ccc(/C=C/C(=O)OCC(=O)NCCc2ccc(S(N)(=O)=O)cc2)o1 | -0.03 |
| COc1ccc(/C=N/Nc2ncnc3scc(-c4ccccc4)c23)cc1OC | -0.49 |
| COc1cccc(/C=N/Nc2ncnc3scc(-c4ccccc4)c23)c1OC | 8.3 |
| CC1CCCCN1C(=O)Nc1ccccc1Cl (stereo unspecified) | -0.25 |
| O=S(=O)(c1ccc(S(=O)(=O)N2CCN3CCCC3C2)cc1)N1CCCC1 (stereo unspecified) | -15.1 |
| CCOC(=O)c1sc(NC(=O)CSc2nc3ccccc3s2)c(C(=O)OCC)c1C | 12.6 |
| CCc1c(O)cc2n(c1=O)-c1ccc(Cl)cc1C2(C)C | -2.84 |
| Cc1c(O)cc2n(c1=O)-c1ccc(Cl)cc1C2(C)C | -11.1 |
| Cc1ccsc1C1Nc2ccc3ncccc3c2C2=C1C(=O)CCC2 (stereo unspecified) | 2.32 |
| O=C(Nc1ccc(Cl)cn1)Nc1ccccc1F | -4.27 |
| COCCn1c(=NC(=O)c2cc(Cl)sc2Cl)sc2cc(S(N)(=O)=O)ccc21 | -0.08 |
| C=CCn1c(=NC(=O)c2cc(Cl)sc2Cl)sc2cc(S(N)(=O)=O)ccc21 | -3.02 |
| Oc1ccccc1CN1CCN(C(O)(c2ccccc2)c2ccccc2)CC1 | 12.9 |
| N/C(=N\OC(=O)c1cc(Cl)ccc1Cl)c1ccccn1 | 30 |
| COc1cc(OC)c(C(=O)O/N=C(\N)c2ccccn2)cc1OC | 7.81 |
| C=CC[C@@H](CC(=O)N[C@@H](CO)Cc1ccccc1)C(=O)N[C@H](COC(=O)[C@@H](CC=C)Cc1ccc(F)cc1)C(C)(C)C | -11 |
| CCc1ccc(/C=C2/C(=O)N(CC)C(=S)N2C)s1 | 12.3 |
| CCc1ccc(/C=C2/C(=O)N(c3ccccc3)C(=S)N2CC(=O)OC)s1 | 10.2 |
| O=c1cc(CSc2ccc([N+](=O)[O-])cc2)nc2sccn12 | -11.9 |

| Structure (SMILES) | inhibition [%] |
| --- | --- |
| CCN(CC)CCCNC(=O)c1cc2c(Cl)nc3ccccc3c2s1 | 5.92 |
| O=C(NCCCN1CCCC1)c1cc2c(Cl)nc3ccccc3c2s1 | 9.47 |
| O=[N+]([O-])c1ccc(C(=S)N2CCN(Cc3ccccc3)CC2)cc1 | 6.67 |
| CCCCOC(=O)Nc1ccc(S(=O)(=O)Nc2cc(C)nc(C)n2)cc1 | 50.1 |
| CCCCOC(=O)Nc1ccc(S(=O)(=O)Nc2nc(C)cc(C)n2)cc1 | 0.81 |
| O=C(CSC(=S)N1CCCCC1)c1ccccc1 | 69.2 |
| Cc1oc2cc(O)ccc2c(=O)c1-c1cnn(-c2ccccc2)c1 | -3.21 |
| O=c1c(-c2ccc(O)cc2)coc2cc(O)ccc12 | 3.16 |
| CCc1ccc(-c2cc(C(=O)Nc3c(C)n(C)n(-c4ccccc4)c3=O)c3ccccc3n2)s1 | 5.93 |
| Cc1[nH]n(-c2ccccc2)c(=O)c1/C=N/N(c1ccccc1)c1ccccc1 | 62.4 |
| CCC(=O)N/C(N)=N/c1nc(C)c2cc(C)c(C)cc2n1 | 7.41 |
| Cc1ccc2nc(N=C(N)N)nc(C)c2c1 | 12.5 |
| CCCC(=O)N/C(N)=N/c1nc(C)c2cc(C)ccc2n1 | 45.9 |
| Cc1cc2nc(/N=C(\N)NC(=O)N3c4ccccc4Sc4ccccc43)nc(C)c2cc1C | -0.79 |
| COc1ccc(C(=O)Nc2cnccn2)cc1[N+](=O)[O-] | -6.82 |
| O=C(CCN1C(=O)c2ccccc2C1=O)Nc1nc2ccccc2s1 | 10.8 |
| NC(=O)[C@@H]1CC2(CC(c3cccc(NC(=O)[C@H]4CCC(=O)N4)c3)=NO2)CN1C(=O)COc1ccc(Cl)cc1 (stereo partly specified) | 0.87 |
| Cc1cccc(C(=O)Nc2cccc3cccnc23)c1 | 25.4 |
| O=C(CSCc1ccccc1Cl)Nc1c[nH]c(=O)[nH]c1=O | 1.55 |
| Cn1c(NCC(O)c2ccccc2)nc2c1c(=O)n(Cc1ccc(Cl)cc1)c(=O)n2C (stereo unspecified) | 48.9 |
| CC(O)CNc1nc2c(c(=O)n(Cc3ccc(Cl)c(Cl)c3)c(=O)n2C)n1C (stereo unspecified) | 6.85 |
| CCOC(=O)c1ccc(COC(=O)CNC(=O)CNC(=O)Cc2ccccc2)cc1 | -12.4 |
